The results in this text go back to PubChem BioAssay AID1963822 (ICCB-Longwood Screening Facility, Harvard Medical School, 2024).

The nature of the test: anaerobic choline-dependent bacterial growth inhibition – minimal medium, absorbance (AID 1963822). The settings on record: Gram-negative bacterium anaerobic choline minimal medium.
Where [1] appears, read: measured here: choline growth z-score, timepoint 1, stronger effect = lower value.

The whole screen tested about 55,000 compounds, of which about 90 (0.2%) were called active. How the calls were made is not given here. What follows is part of a selection rich in actives, with near analogues and random picks from the rest.

Regarding `CCCCCCCC/C=C\CCCCCCCC(=O)OC[C@H](CO)OC(C)=O`, the z-score is, setting by setting: (stronger effect = lower value) 0.47 (inactive); under setting [1], 0.34.

With `Cn1c(=O)c2[nH]c(-c3ccncc3)nc2n(C)c1=O`, the z-score is -1.62 (inactive) (stronger effect = lower value) and -1.51 under setting [1].

Regarding `COc1cc(OC)cc(N2C=C(C#N)S(=O)(=O)c3cc(F)ccc32)c1`, the z-score is 0.71 (inactive) (stronger effect = lower value) and 0.22 under setting [1].

Take `O=C(O)C1Nc2ccc(Cl)cc2C2C=CCC12` (stereo not drawn): the z-score (stronger effect = lower value) was 1.42 (inactive) and the z-score under setting [1] was found to be 2.01.

For `CCOC(=O)c1ccc(NC(=O)CSc2nnc(NC(=O)NC3CCCCC3)s2)cc1`, the z-score was 0.1 (inactive) (stronger effect = lower value) and 0.31 under setting [1].

On to `O=C(CSc1ccccc1)N1CCN(Cc2cc(=O)n3nc(-c4ccccc4F)sc3n2)CC1`, for which the z-score was 0.75 (inactive) (stronger effect = lower value) and 0.13 under setting [1].

Regarding `CCc1ccc(-c2ccc(=O)[nH]n2)cc1S(=O)(=O)N1CCOCC1`, the z-score (stronger effect = lower value) is -0.21 (inactive) and the z-score under setting [1] was -0.65.

On to `COc1cc2[nH]c(=O)n(CCCC(=O)NCCCN3CCN(c4cccc(Cl)c4)CC3)c(=O)c2cc1OC`, for which the z-score is, setting by setting: (stronger effect = lower value) -0.27 (inactive); under setting [1], 0.11.

On to `Cc1ccc(-c2noc(CCn3nc(-c4ccc5c(c4)OCO5)ccc3=O)n2)cc1`, for which the z-score is 1.77 (inactive) (stronger effect = lower value) and 1.44 under setting [1].

`O=C(NCc1ccc(Cl)cc1)c1ccc(-n2nnc3cccnc32)cc1`: the z-score (stronger effect = lower value) is 0.42 (inactive) and the z-score under setting [1] is 0.46.

As to `COc1ccc(NS(=O)(=O)c2cc(-c3nc(-c4ccccc4)no3)sc2C)cc1OC`, the z-score was 0.43 (inactive) (stronger effect = lower value) and -0.06 under setting [1].

`O=C(Nc1ccc(Br)cc1F)N1CCN(c2cc(-c3ccccc3)ncn2)CC1`: the z-score reads like this: (stronger effect = lower value) -1.08 (inactive); under setting [1], -1.03.

Regarding `CN(CCCNC(=O)c1c2c(nc3ccccc13)C(=O)N(C1CCCCC1)C2)c1ccccc1`, the z-score (stronger effect = lower value) was -0.07 (inactive) and the z-score under setting [1] came to -1.59.

As for `CNC(=O)c1ccc(NC(=O)N2CCCCc3ccccc32)cc1`, the z-score runs as follows: (stronger effect = lower value) 0.76 (inactive); under setting [1], -0.19.

For `O=S(=O)(c1ccccc1F)N1CCN(c2ncnc3c2nnn3-c2ccccc2)CC1`, the z-score reads like this: (stronger effect = lower value) 1.03 (inactive); under setting [1], 0.86.

For `CCC1(CC)Cc2ccccc2-c2[nH]c(=O)n(CC3=CCCO3)c(=O)c21`, the z-score by setting is: (stronger effect = lower value) 0.12 (inactive); under setting [1], -1.14.

In the case of `CCN1CCN(S(=O)(=O)c2ccc(C)cc2C)c2cccnc21`, the z-score is -0.02 (inactive) (stronger effect = lower value) and -0.19 under setting [1].

For the compound `O=C(NCCN1CCOCC1)C1CCN(c2cncnc2N2CCCCC2)CC1`, the z-score runs as follows: (stronger effect = lower value) 0.71 (inactive); under setting [1], 0.79.

For the compound `O=C(CC1CCCC1)N1CCN=C1N1CCCC1`, the z-score by setting is: (stronger effect = lower value) -1.26 (inactive); under setting [1], -0.58.

Consider `O=C(CCc1nc(CSc2nnc(-c3ccccc3)o2)no1)Nc1ccc(F)c(Cl)c1`, for which the z-score was -0.29 (inactive) (stronger effect = lower value) and -0.24 under setting [1].

Regarding `COc1cccc(NC(=O)c2ccc(-n3nc(N4CCCC4)ccc3=O)cc2)c1`, the z-score reads like this: (stronger effect = lower value) -0.3 (inactive); under setting [1], -0.77.

For the compound `COc1ccc2cc3c(nc2c1)N(C(=O)c1ccc(OC)c(OC)c1)CC3`, the z-score reads like this: (stronger effect = lower value) 0.77 (inactive); under setting [1], 0.04.

Consider `COc1ccnc2c1c(=O)n(CC(=O)N1CCCc3ccccc31)c(=O)n2C`, for which the z-score by setting is: (stronger effect = lower value) 1.04 (inactive); under setting [1], 0.31.

Regarding `CCCN(CCC)CCNc1cc(C)nc2c(-c3ccccc3OC)c(C)nn12`, the z-score (stronger effect = lower value) was 1.1 (inactive) and the z-score under setting [1] is -0.02.

As for `O=C(COc1ccccc1)Nc1noc(-c2ccc(Cl)cc2)n1`, the z-score (stronger effect = lower value) is -0.07 (inactive) and the z-score under setting [1] is -0.68.

Consider `Cc1ccc(/C=C/c2nc(-c3ccc4c(c3)[nH]c(=O)c(=O)n4C(C)C)no2)cc1`, for which the z-score reads like this: (stronger effect = lower value) 0.12 (inactive); under setting [1], -0.05.

Take `Cn1c(=O)oc2cc(S(=O)(=O)N3CCC4(CC3)Nc3cc(F)ccc3-n3cccc34)ccc21`: the z-score (stronger effect = lower value) was -0.55 (inactive) and the z-score under setting [1] was 0.11.

With `CCC(C(=O)Nc1ccccc1OC)n1nc(-c2ccccc2)ccc1=O` (stereo not drawn), the z-score reads like this: (stronger effect = lower value) 0.41 (inactive); under setting [1], -0.44.

With `COCC(=O)Nc1ccc(-c2nc3ccccc3s2)cc1`, the z-score by setting is: (stronger effect = lower value) -0.9 (inactive); under setting [1], -0.43.

`O=C(O)c1cc(N2CCN(c3ccc(Cl)cc3)CC2)ccc1NC(=O)C1CCC1`: the z-score by setting is: (stronger effect = lower value) 0.22 (inactive); under setting [1], 0.14.

In the case of `COc1cccc(-n2ccnc2SCc2nc(-c3ccccc3)no2)c1`, the z-score by setting is: (stronger effect = lower value) 0.5 (inactive); under setting [1], 0.33.

`COc1ccccc1CNc1ncc2nc(-c3ccccc3)oc2n1`: the z-score runs as follows: (stronger effect = lower value) -0.72 (inactive); under setting [1], -0.32.

As for `CCSc1nc2ccc(NS(=O)(=O)Cc3cc(C)ccc3C)cc2s1`, the z-score runs as follows: (stronger effect = lower value) 1.35 (inactive); under setting [1], 0.62.

`O=S(=O)(c1ccccc1)c1ccc(N2CCN(c3ccccc3)CC2)nn1`: the z-score was -0.18 (inactive) (stronger effect = lower value) and -1.06 under setting [1].

In the case of `CCOC(=O)c1cnc2c(-c3ccccc3)c(COc3ccccc3)nn2c1N`, the z-score reads like this: (stronger effect = lower value) -0.05 (inactive); under setting [1], -0.12.

With `Cn1cc(CN2CCC(C(=O)N3CCCC3)CC2)c2cc(Cl)ccc21`, the z-score is -1.08 (inactive) (stronger effect = lower value) and -0.88 under setting [1].

Consider `CCCC[C@H](C)C[C@H](O)/C=C/[C@@H]1[C@@H](CCCCCCC(=O)O)[C@@H](O)C[C@H]1O`, for which the z-score was 0.5 (inactive) (stronger effect = lower value) and -0.78 under setting [1].

Turning to `O=C(NCCc1cscn1)[C@H]1CSCN1C(=O)c1ccccc1`, the z-score (stronger effect = lower value) is 0.46 (inactive) and the z-score under setting [1] is 0.42.

Consider `CCN1C(=O)c2ccccc2Sc2cc(-c3noc(-c4ccc5c(c4)OCO5)n3)ccc21`, for which the z-score reads like this: (stronger effect = lower value) 0.5 (inactive); under setting [1], 0.22.
